GLS inhibitor = qHTS for Inhibitors of Glutaminase (GLS); Glutaminase kidney isoform, mitochondrial (Homo sapiens), O94925; GLS enzymatic activity, qHTS titration; Potency, µM (highest dose often 45.5 µM), most hits filed as inhibitors; actives 0.21% (n = 410,000); AID 624170, 2012
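hKGA; 45 mM KH2PO4 pH 8.2 + 0.02% Tween-20; cpd via pin tool; 1 mM Gln soln; GluOx/HRP/Amplex Red; RT 30 min; fluor. t0 & final.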
POLB inh = qHTS Assay for Inhibitors of DNA Polymerase Beta; Pol beta primer extension/strand displacement, fluorescence kinetic; Potency, µM (series often up to 114 µM), actives largely listed as inhibitors; actives 1.3% (n = 340,000); AID 485314, 2010; P06746
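Enzyme-only controls used 10 nM Pol beta; buffer lacking enzyme served as negative control. Compound preincubated 15 min, then 50 nM substrate added; 0 and 10 min reads at room temperature.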
Pol kappa inh = qHTS for Inhibitors of Polymerase Kappa | AID 588579, 2011 | actives 0.53% (n = 400,000) | purified Pol kappa, fluorescent DNA synthesis assay, 10 min | Potency, µM (highest dose often 107 µM), actives largely listed as inhibitors
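Kinetic fluorescence screen: compound preincubated 15 min RT with 10 nM enzyme; 50 nM substrate (final) initiates; reads at 0/10 min.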
KAT2A inh = qHTS Assay for Inhibitors of GCN5L2; GCN5L2 HAT assay, ThioGlo1 CoA-SH fluorescence; Potency, µM (series often up to 58.9 µM), actives largely listed as inhibitors; actives 0.21% (n = 390,000); AID 504327, 2011
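Compounds, pin-transferred from DMSO stocks, meet 20nM GCN5L2 for 15 min before the reaction begins with H3(1-25) peptide (75uM) and acetyl-CoA (70uM). Thiol-reactive ThioGlo1 reports CoA release over 20 min at room temperature.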
POLI inh = qHTS for Inhibitors of Polymerase Iota; DNA polymerase iota (Homo sapiens), Q9UNA4; Pol iota fluorescent replication assay, 10 min; Potency, µM (highest dose often 115 µM), actives largely listed as inhibitors; actives 1% (n = 390,000); AID 588590, 2011
Target sequence (Q9UNA4 whole entry, looked up): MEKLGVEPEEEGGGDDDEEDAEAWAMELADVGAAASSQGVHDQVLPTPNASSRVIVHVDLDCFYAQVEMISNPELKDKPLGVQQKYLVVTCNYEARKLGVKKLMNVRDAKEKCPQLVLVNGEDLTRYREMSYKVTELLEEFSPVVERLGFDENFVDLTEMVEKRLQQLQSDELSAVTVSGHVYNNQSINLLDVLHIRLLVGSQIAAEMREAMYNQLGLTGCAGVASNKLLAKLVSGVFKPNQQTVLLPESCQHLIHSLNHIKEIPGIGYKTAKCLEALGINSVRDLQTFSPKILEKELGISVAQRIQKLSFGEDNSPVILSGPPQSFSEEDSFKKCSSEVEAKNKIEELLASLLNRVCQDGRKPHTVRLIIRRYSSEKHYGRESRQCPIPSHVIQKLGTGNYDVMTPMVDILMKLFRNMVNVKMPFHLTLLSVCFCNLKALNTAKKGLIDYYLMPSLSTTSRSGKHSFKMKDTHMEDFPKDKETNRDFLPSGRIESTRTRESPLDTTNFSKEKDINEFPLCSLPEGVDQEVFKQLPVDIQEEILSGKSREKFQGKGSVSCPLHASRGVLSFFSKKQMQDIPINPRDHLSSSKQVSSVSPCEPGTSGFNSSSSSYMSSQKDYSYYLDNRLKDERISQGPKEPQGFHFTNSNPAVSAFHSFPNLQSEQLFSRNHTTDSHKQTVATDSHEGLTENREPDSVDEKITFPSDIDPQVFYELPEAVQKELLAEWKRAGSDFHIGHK
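Pol iota at 10 nM preincubated 15 min with compounds at room temperature; reaction started with fluorescent substrate, 50 nM final. Fluorescence read kinetically at 0 and 10 min; buffer-only wells as negative control.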
Pol eta inh = qHTS for Inhibitors of Polymerase Eta | DNA polymerase eta (Homo sapiens), Q9Y253 | Potency, µM (top dose mostly 114 µM), hits mostly inhibitors | recombinant Pol eta, fluorescent DNA replication assay | actives 1.2% (n = 390,000)
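Fluorescent replication assay: 50 nM final substrate added after a 15 min room-temperature compound preincubation with 10 nM enzyme. Signal taken at 0 min and again at 10 min.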
Hits are given with their value; . = inactive; ? = inconclusive; / = no result shown; ! = a repeat was not active. This is a sample that favours compounds with a hit; in the whole collection about 2.4% have one here. Calls follow the shape of the dose curve; as a rule, active = well fitted inhibition curve with a large enough effect; inconclusive = small, poorly fitted or top-dose-only effect, or another doubt; inactive = no such curve, though single readings can be large or run the other way.

SMILES	GLS inhibitor	POLB inh	Pol kappa inh	KAT2A inh	POLI inh	Pol eta inh
CC(=O)Nc1ccc(NC(=O)c2oc3ccc4c(c3c2C)C(=O)CC(C)(C)O4)cc1	.	.	.	.	.	.
O=C(COC(=O)/C=C/c1ccc(Br)o1)Nc1ccccc1F	/	25.1µM	/	.	/	/
CC(C)c1ccc(NS(=O)(=O)c2ccc3[nH]cc(C(=O)NCCc4ccccc4)c(=O)c3c2)cc1	.	?	.	.	.	.
Cc1ccc(C2=NN(C(=O)CCC(=O)O)C(c3cn(-c4ccccc4)nc3-c3ccc(C)cc3)C2)cc1 (stereo unspecified)	?	22.4µM	.	?	.	?
CCN(c1ccccc1)S(=O)(=O)c1ccc(NC(=O)c2cc(=O)c3ccc(C)c(C)c3o2)cc1	.	.	.	.	.	.
Cc1[nH]c2ccccc2c1/C=N/Nc1nncn1N	?	?	.	.	5µM	.
COc1ccc(/C=C/C(=O)O)cc1S(=O)(=O)N1CCCCC1	.	?	.	.	.	.
O=C(COc1ccccc1C(=O)Nc1ccccc1)Nc1ccccc1F	/	/	.	/	?	/
COc1ccccc1/C=C/C=N/NC(=O)c1ccc2nc[nH]c2c1	/	35µM	/	.	/	/
CCCOc1ccccc1C(=O)Nc1nc2c(s1)CCCC2	.	.	.	.	.	.
CN(C)CCOC1=Cc2ccccc2Sc2ccc(Cl)cc21	.	/	/	/	/	/
C#CCOCCOCCOCCNc1nc(N2CCN(C(=O)CCCCCCCCCCNC(=O)[C@H](CCCCN)n3cc(C[C@@H](C)CC)nn3)CC2)nc(N2CCN(C(=O)CCCCCCCCCCNC(=O)[C@H](CCCN=C(N)N)n3cc(C[C@@H](C)CC)nn3)CC2)n1	?	/	.	.	.	28µM
Cc1ccc(C(=O)Nc2cccc(-c3cnc4ccccc4n3)c2)cc1	.	.	.	.	.	.
CC(/C=N/NC(=O)c1ccncc1)=C\c1ccccc1	.	.	.	.	.	.
O=C1/C(=C/c2ccccc2Cl)SC(=S)N1CCC(=O)N1CCCCC1CCO (stereo unspecified)	.	.	?	.	25.1µM	.
O=C(COc1ccc(/C=N/NC(=O)c2ccncc2)cc1)Nc1cccc([N+](=O)[O-])c1	.	.	.	.	?	.
CCc1cccc2c(-c3ccccc3)nc(SCC(=O)Nc3ccccc3OC)nc12	.	.	.	.	.	.
Cc1ccc(NC(=O)COC(=O)c2ccc(S(=O)(=O)NCc3ccco3)cc2)cc1	.	/	.	.	.	.
COc1ccc2c(c1)c(CC(=O)NCc1cc([N+](=O)[O-])ccc1O)c(C)n2C(=O)c1ccc(Cl)cc1	.	39.8µM	.	.	?	44.7µM
O=C(O)c1c[nH]c2ccc(S(=O)(=O)N3CCN(c4ccc(F)cc4)CC3)cc2c1=O	.	20µM	?	.	?	89.1µM
CCc1cc(=O)oc2cc(C)c(CN3CCCC(C)C3)c(O)c12 (stereo unspecified)	.	3.2µM	10µM	32µM	3.5µM	35µM
COc1ccc(/C=C2/SC(=S)N(NS(=O)(=O)c3ccc(C)cc3)C2=O)cc1	.	?	.	.	?	79µM
O=C(Cn1cc(COc2ccc(Br)cc2[N+](=O)[O-])nn1)c1ccc(O)cc1	.	/	.	/	4.47µM	.
O=C1C(O)=C(O)C(=O)c2ccccc21	.	/	.	/	7.9µM	32µM
COc1cc2nc(N3CCCN(C)CC3)nc(NC3CCOCC3)c2cc1OC	/	/	.	/	.	/
SMILES	GLS inhibitor	POLB inh	Pol kappa inh	KAT2A inh	POLI inh	Pol eta inh
Cc1ccc(CNC(=O)CN2C(=O)C3(SCC(=O)N3c3ccc(F)c(F)c3)c3ccccc32)cc1 (stereo unspecified)	.	.	.	.	.	.
CC(C)c1ccc(CN(C(=O)/C=C/c2ccco2)C2CCS(=O)(=O)C2)cc1 (stereo unspecified)	.	?	.	.	?	?
O=C(NC1CCCCCC1)c1ccco1	.	.	89µM	.	32µM	.
Cc1ccc(C)c(NC(=O)N2CCN3CCCCC3C2)c1 (stereo unspecified)	.	.	.	.	.	.
Cc1ccccc1NC(=O)c1c(NC(=O)C(F)(F)F)sc2c1CCCCC2	.	?	.	.	.	.
Cn1c(=O)c2c(-c3ccc(Br)cc3)n(Cc3ccc(F)cc3)cc2n(C)c1=O	.	.	?	.	89µM	.
Cc1cccc(Cn2ccc(-c3ccc(Cl)cc3)c(C#N)c2=O)c1	.	.	.	?	.	.
CC1=C(c2ccc(C(C)C)cc2)S(=O)(=O)N=C1N1CCN(C(=O)c2ccco2)CC1	.	.	?	.	50.1µM	.
Nc1ccc2c(O)cc(S(=O)(=O)O)cc2c1	4µM	/	14µM	/	8.9µM	5.6µM
N/C(=N\O)c1cn(Cc2ccccc2Cl)c2ccccc12	?	.	.	.	.	.
NC(=O)C(CC(=O)O)NC(=O)[C@@H]1CCCNc2c(I)cc([N+](=O)[O-])cc2C(=O)N[C@@H](CO)C(=O)N[C@@H](Cc2ccc(O)cc2)C(=O)N1 (stereo partly specified)	?	.	50µM	.	?	16µM
COc1ccc2c(=O)c3c(=O)n(-c4ccc(C)cc4)c(-c4ccccc4)nc3oc2c1	/	.	/	?	/	/
COc1cc(C(=O)ONC(=O)c2ccc(OC(F)F)cc2)cc(OC)c1OC	.	32µM	.	.	?	79µM
COc1ccc(C=NNc2ccc(S(=O)(=O)Nc3ccccc3C(=O)O)cc2[N+](=O)[O-])c(OC)c1	.	/	?	?	?	50µM
O=C(Nc1ccc(F)cc1)Nc1nnc(-c2ccncc2)s1	.	.	.	.	?	.
Cc1cc(C(=O)COc2cccc3cccnc23)c(C)n1C	.	11µM	.	.	.	?
Cc1cc(N)c2cc(NC(=O)Nc3ccc4nc(C)cc(N)c4c3)ccc2n1	.	/	6.3µM	/	/	/
CC(=O)N1CCOc2ccc(S(=O)(=O)NCc3ccc(F)cc3)cc21	.	100µM	.	.	71µM	56µM
CC12CCC(C[N+](C)(C)C1)C2(C)C (stereo unspecified)	.	.	.	.	.	.
